# Measurements published in PubChem BioAssay (NCI).
# This is part of a sample that, as a whole, favours compounds with a hit. Of some 83,000 tested, about 20% had one in any assay.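 Step 1: grow cells in 96-well plates. Step 2: add test compound at a single concentration. Step 3: incubate 48 h. Step 4: record percent growth.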 A number with no mark means an inactive call. Active and inactive are the calls of the source. How the source made its calls: active means growth percent below 10; inactive means the rest.
# Assays:
# Assay in all cases: NCI-60 one-dose screen, 48 h (100 = growth as untreated, 0 = no growth, -100 = all killed)
# Conditions in all cases: 10 µM unless noted
# [1] = tested on: SR leukemia
# [2] = tested on: RPMI-8226 leukemia
# [3] = tested on: OVCAR-8 ovarian
# [4] = tested on: OVCAR-5 ovarian
# [5] = tested on: OVCAR-4 ovarian
# [6] = tested on: SK-OV-3 ovarian
# [7] = tested on: IGROV1 ovarian
# [8] = tested on: OVCAR-3 ovarian
# [9] = tested on: HS 578T breast
# [10] = tested on: NCI/ADR-RES ovarian
Compound,growth [1],growth [2],growth [3],growth [4],growth [5],growth [6],growth [7],growth [8],growth [9],growth [10]
O=C(O)CNC1=C(Cl)C(=O)c2ccccc2C1=O,107%,87.4%,87.9%,118%,97%,114%,103%,97.5%,124%,98.3%
O=C(/C=C(/C=C/c1cccc2[nH]ccc12)OB(F)F)/C=C/c1cccc2[nH]ccc12,3.72% (active),-31.5% (active),-30% (active),-27.6% (active),11.5%,-20.7% (active),-3.07% (active),-25.1% (active),10.3%,3.47% (active)
CCCCC[C@@H]1Cc2cc(O)c(C(=O)O)c3c2[C@H](C[C@]2(OC[C@@H](CC(=O)[C@@](C)(CC)C(=O)OC)[C@@H]2C)O3)O1,105%,108%,99.4%,111%,104%,104%,103%,111%,99.8%,113%
O=C(NNc1nccc(Nc2ccc(S(=O)(=O)Nc3ccncc3)cc2)n1)c1ccccc1,87.6%,95.6%,99.4%,101%,106%,107%,102%,100%,110%,85.4%
CCNC(=O)c1[nH]cc(-c2ccccc2)c1-c1cc(OC)c2c(c1OC)OCO2,93%,99%,98.9%,98.5%,98.6%,90.3%,88.5%,104%,93.2%,93%
O=[N+]([O-])c1ccc(-c2nc(N3CCOCC3)c3c4c(sc3n2)CCCC4)cc1,76.4%,109%,99.8%,95.4%,92.2%,81.2%,75.2%,93.8%,90.7%,102%
CNC(=O)c1cc(Oc2ccc3c(c2)sc2nc(-c4cc(OC)c(OC)c(OC)c4)cn23)ccn1,35.5%,21%,49.1%,104%,46.2%,77.7%,72.7%,71.9%,70.2%,63.5%
Cc1nc2sc(C(=O)Nc3ccccc3)c(N)c2cc1C(=O)c1ccccc1,8.32% (active),38%,56%,59%,63%,4.72% (active),56.8%,29.2%,13%,37.8%
NC(=O)CCC(C(=O)O)N1C(=O)c2ccc(O)cc2C1=O (stereo not given),139%,82.1%,106%,131%,123%,-100% (active),105%,97.6%,107%,132%
COc1cc(-c2csc(NC(=O)c3cc(-n4cnc(C)c4)cc(C(F)(F)F)c3)n2)cc(OC)c1OC,34%,24.1%,40.2%,104%,70.9%,114%,52%,65%,26.7%,64.9%
O=C(/C=C/c1cccs1)c1ccc(Cl)nc1,82.5%,4.19% (active),99.3%,103%,104%,95.7%,107%,116%,105%,108%
CCn1c(SCC(=O)c2ccc(Br)cc2)nnc1-c1ccncc1,98.3%,103%,109%,108%,101%,118%,115%,106%,105%,107%
O=C1Nc2ccccc2[C@]12CC(c1ccccc1)=NN2,21.6%,39%,65.8%,61.7%,84.5%,57.1%,33.1%,27.7%,58.4%,44.9%
COC(=O)[C@]1(C)CCC[C@]2(C)[C@H]3C[C@H]4C(C(C)C)=C[C@]3(CC[C@H]21)[C@H]1[C@@H]4[C@@H](OCCC#N)CC[C@@H]1OCCC#N,2.88% (active),-16.1% (active),51.5%,92.8%,30.7%,75.8%,41.5%,22.7%,59.4%,41.8%
O=C(NNC(=O)c1ccc(-n2cc(-c3ccccc3)nn2)cc1)Nc1ccccc1,110%,102%,95.9%,120%,104%,85.2%,103%,114%,92.2%,107%
O=C1Nc2ccccc2/C1=C\c1nc(-c2ccccc2)n2ccccc12,101%,81.9%,95.5%,90.6%,73.7%,81%,67%,115%,118%,93.9%
CCn1c(=S)sc2c(Nc3ccc(F)cc3)nc(-c3cccnc3)nc21,95.6%,88%,43.7%,85.8%,-12% (active),56.6%,75.3%,78.7%,49%,55.4%
NC(=O)c1c(NC(=O)c2ccccc2)sc2c1CCC(=O)C2,7.6% (active),-10.3% (active),17.2%,20.3%,-5.57% (active),50.9%,27.1%,7.93% (active),24.5%,7.2% (active)
CSc1nnc(-c2cnn3c2NC(c2ccccc2)C3)n1-c1ccc(C(F)(F)F)cc1 (stereo not given),17.2%,56.9%,79.4%,84.7%,59.1%,69.4%,69.8%,37.6%,64.7%,56%
C=C(C)[C@@H]1CC[C@]2(C)[C@H](CC=C3[C@@H]4[C@H](C)[C@@H](C)CC[C@]4(CO)CC[C@]32C)[C@@]1(C)CCCN,-35.4% (active),-33.7% (active),-48.5% (active),60.6%,5.39% (active),14.1%,30%,20.1%,25.3%,14.1%
C=C(CNCCc1ccc(O)cc1)[C@@H]1CC[C@]2(CO)CC[C@]3(C)[C@H](CC[C@@H]4[C@@]5(C)CCC(NCCO)C(C)(C)[C@@H]5CC[C@]43C)[C@@H]12 (stereo not given in full),-42.3% (active),-45.9% (active),-49.7% (active),4.67% (active),-15.9% (active),86.4%,-37.1% (active),-41.7% (active),-61.1% (active),53.8%
COc1cc(C(=O)n2nc(N3CCN(C)CC3)c3cc(N)ccc32)cc(OC)c1OC,13.3%,33.3%,30.3%,50.4%,49.7%,28.1%,32.5%,4.26% (active),44.5%,67.9%
CN1CCN(Cc2ccc3c(NNC(=O)c4ccccc4)nc4cc(F)ccc4n23)CC1,7.6% (active),26.4%,17.6%,59.2%,24.1%,37.1%,21.7%,38.9%,70.6%,8.77% (active)
O=C(CSc1nc(-c2ccccc2)[nH]c1S(=O)(=O)c1ccccc1)NC1CC1,92.1%,90.1%,97.2%,109%,95%,13.4%,107%,102%,99.2%,83.1%
CC(C)(C)[Si](C)(C)O[C@H]1C(=O)C=CN2CC=C[C@@H]12,81.8% [100 µM],115% [100 µM],97% [100 µM],94.4% [100 µM],110% [100 µM],101% [100 µM],114% [100 µM],103% [100 µM],95.3% [100 µM],106% [100 µM]
O=C(Nc1nc2ccc(F)cc2s1)c1cccnc1Nc1ccc(Cl)cc1,29.5%,25%,47.3%,90.9%,-13.1% (active),58%,39.9%,13.6%,39.6%,10.5%
